Screening results from PubChem BioAssay.
Many of the other results were omitted from the sample, so hits are more common in it than they were.
mcGAS MS inh: inhibitors of Mus musculus cyclic GMP-AMP synthase, initial high-throughput assay, cell-free, RapidFire MS | Q8C6L5 | recombinant mouse cGAS, cGAMP by RapidFire MS | inhibition, % at 12.5 µM | 130,000 compounds, 0.18% hits | AID 1259397, 2018;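 active means inhibition of cGAS enzyme activity at or above 60%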;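 further: enzyme stimulated by 45 bp dsDNA with ATP and GTP substrates; cGAMP share of summed cGAMP plus half ATP and half GTP signals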
A number is an active result; - = inactive.

SMILES | mcGAS MS inh
O=c1c2ccccc2[se]n1-c1ccccc1 | 93.8
O=C(O)C12CCCC1CN(CC1CC1)C2 (stereo not given) | -
O=C(c1cc([N+](=O)[O-])c[nH]1)C(Cl)(Cl)Cl | -
O=[N+]([O-])c1ccc(O)c(Cl)c1 | -
NS(=O)(=O)c1ccc2c(c1)CCN2C(=O)CNC1(c2ccc(Cl)cc2)CCCCC1 | -
Cc1oc(-c2ccc(F)cc2)nc1CN1C[C@@H]2C[C@@H](C1)c1cccc(=O)n1C2 | -
Cn1nnc(C(Br)CBr)n1 (stereo not given) | -
O=C(NC1(C(Cl)(Cl)Cl)OCCO1)C(Cl)(Cl)Cl | -
Cn1ccc(CC(=O)N2CCCC(N3CCN(Cc4ccc5c(c4)OCO5)CC3)C2)c1 (stereo not given) | -
Cc1nc2ccc(N)cc2c(=O)n1-c1ccccc1 | -
O=C(Nc1cc(Cl)ccc1Cl)OCC(F)(F)F | -
Cc1ccc(F)c(-n2nnnc2CN2CC=C(c3cccs3)CC2)c1 | -
O=c1c2ccccc2nc(Cc2ccccc2)n1-c1cccc(O)c1 | -
O=[N+]([O-])c1ccc(O)c([N+](=O)[O-])c1 | 95.8
